From PubChem BioAssay (NCATS)
Results filed as inconclusive are left out. Calls of active or inactive are those of the source. Unless noted, the call rests on the fitted dose curve; in most records, active means well fitted curve in either direction with a large enough effect (not every such curve was filed as active); inconclusive means small, poorly fitted or top-dose-only effect, or another doubt; inactive means flat fitted curve, though single readings scatter.

Experiments:
[1] = molecular target: Lysosomal acid glucosylceramidase (Homo sapiens) (UniProt P04062); assay: Glucocerebrosidase-p2 (AID 348; in the data active means potency below about 10 µM; further: potency means the concentration at half of the fitted maximal effect); conditions: purified GBA, blue fluorogenic substrate, 40 min
Chain of Lysosomal acid glucosylceramidase (Homo sapiens) (P04062 whole entry, looked up): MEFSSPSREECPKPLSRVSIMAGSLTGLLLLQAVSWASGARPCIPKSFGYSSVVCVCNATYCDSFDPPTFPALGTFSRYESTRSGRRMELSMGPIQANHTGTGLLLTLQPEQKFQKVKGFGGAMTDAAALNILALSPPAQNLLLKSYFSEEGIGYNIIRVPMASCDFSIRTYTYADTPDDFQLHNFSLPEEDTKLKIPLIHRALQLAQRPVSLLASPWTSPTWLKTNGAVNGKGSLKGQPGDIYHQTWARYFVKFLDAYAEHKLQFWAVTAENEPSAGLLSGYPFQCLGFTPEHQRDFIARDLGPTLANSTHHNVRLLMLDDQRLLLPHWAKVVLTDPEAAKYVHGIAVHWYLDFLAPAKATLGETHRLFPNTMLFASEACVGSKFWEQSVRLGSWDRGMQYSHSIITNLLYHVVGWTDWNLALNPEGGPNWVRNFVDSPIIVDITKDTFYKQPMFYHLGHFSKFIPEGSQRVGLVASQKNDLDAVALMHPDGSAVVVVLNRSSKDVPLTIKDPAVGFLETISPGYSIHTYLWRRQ
Procedure, shortened: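 Compounds titrated from 0.6 nM upwards against 0.2 nM enzyme in pH 5.9 citric acid/KH2PO4, taurocholate, tween-20; blue fluorogenic substrate 80 uM, 40 min room temperature, stopped and read Ex 365/Em 440 for AC50.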

[2] = AP1 Signaling Pathway (AID 357); conditions: ME-180 AP-1-bla reporter, EGF-induced, beta-lactamase ratio, 5 h; at 7.69 µM (top of the series) unless noted;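 further: ME-180 reporter cells stimulated with EGF at its EC50 level; on the % scale 0 is the no-effect control and ±100 the full control effect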
Procedure, shortened: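 In this screen, ME-180 cells in Opti-MEM with 0.5% dialyzed FBS received EC50 EGF and compound titrations for 5 h. AP-1 reporter beta-lactamase was detected via CCF4 ratio, giving AC50 for positive and negative modulators.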

[3] = molecular target: Cytochrome P450 1A2 (Homo sapiens) (UniProt P05177); assay: p450-cyp1a2 (AID 410; calls by dose curve; further: potency means the concentration at half of the fitted maximal effect;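 on activity change, negative = inhibition: -100% = full effect of reference inhibitor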); conditions: recombinant CYP1A2, luciferin-ME demethylation, luminescence; series mostly up to 11.4 µM
Chain of Cytochrome P450 1A2 (Homo sapiens) (P05177 whole entry, looked up): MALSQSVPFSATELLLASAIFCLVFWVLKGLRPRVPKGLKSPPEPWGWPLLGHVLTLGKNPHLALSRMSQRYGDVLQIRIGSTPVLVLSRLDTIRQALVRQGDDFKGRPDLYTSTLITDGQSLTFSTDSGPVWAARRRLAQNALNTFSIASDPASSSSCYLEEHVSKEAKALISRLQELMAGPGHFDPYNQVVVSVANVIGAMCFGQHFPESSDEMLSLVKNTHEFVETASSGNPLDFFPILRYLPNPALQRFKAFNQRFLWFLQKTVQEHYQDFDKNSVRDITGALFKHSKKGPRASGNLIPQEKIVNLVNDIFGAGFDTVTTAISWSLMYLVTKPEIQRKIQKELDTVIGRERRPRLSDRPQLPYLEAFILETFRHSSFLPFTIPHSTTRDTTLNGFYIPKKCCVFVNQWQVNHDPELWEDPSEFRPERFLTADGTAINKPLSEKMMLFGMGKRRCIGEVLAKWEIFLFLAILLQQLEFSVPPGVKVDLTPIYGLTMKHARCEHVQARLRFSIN
Procedure, shortened: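 Inhibition was calculated relative to 57 uM furafylline (full inhibition). The reaction used human CYP1A2 at 20nM with Luciferin-ME at its Km, 100uM, driven by an NADPH-regenerating system for 60 min at room temperature.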

[4] = NFAT Signaling Pathway (AID 444); conditions: Jurkat NFAT-bla M1, carbachol, beta-lactamase ratio, 5 h; at 7.69 µM (top of the series) unless noted;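 further: carbachol stimulus at about its EC50 of 1 µM final; on the % scale 0 is the no-effect control and ±100 the full control effect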
Procedure, shortened: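 Jurkat cells with NFAT-driven β-lactamase reporter and co-expressed M1 receptor, stimulated with carbachol (final 1 uM, ~EC50), compound titration, 5 h at 37 °C. CCF4 loaded 1 h at RT; 460/530 nm ratio gave %activity and AC50.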

[5] = Stat Signaling Pathway (AID 446); conditions: ME-180 SIE beta-lactamase reporter, IL-6 stimulated, 5 h; at 7.69 µM (top of the series) unless noted;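 further: ME-180 cervical cancer cells given 40 pM IL-6 alongside compound; SIE-controlled beta-lactamase reporter measured as 460/530 nm FRET emission ratio; on the % scale 0 is the no-effect control and ±100 the full control effect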
Procedure, shortened: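 Reporter line: ME-180 cervical carcinoma, SIE-beta-lactamase. Treatment: compound with 40 pM IL-6, 5 hrs, 37 C, in low-serum OPTI-MEM with 10 mM HEPES pH 7.3. Detection: 460/530 nm fluorescence.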

[6] = molecular target: Glucocorticoid receptor (Homo sapiens) (UniProt P04150); assay: GR-GFP Redistribution (AID 450;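 active means compounds whose dose series gives a full or clear partial fitted curve of increased nuclear translocation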; further: potency means the concentration at half of the fitted maximal effect); conditions: U2OS GR-GFP nuclear translocation, laser cytometry, 2 h
Chain of Glucocorticoid receptor (Homo sapiens) (P04150 whole entry, looked up, the tested form may be a part): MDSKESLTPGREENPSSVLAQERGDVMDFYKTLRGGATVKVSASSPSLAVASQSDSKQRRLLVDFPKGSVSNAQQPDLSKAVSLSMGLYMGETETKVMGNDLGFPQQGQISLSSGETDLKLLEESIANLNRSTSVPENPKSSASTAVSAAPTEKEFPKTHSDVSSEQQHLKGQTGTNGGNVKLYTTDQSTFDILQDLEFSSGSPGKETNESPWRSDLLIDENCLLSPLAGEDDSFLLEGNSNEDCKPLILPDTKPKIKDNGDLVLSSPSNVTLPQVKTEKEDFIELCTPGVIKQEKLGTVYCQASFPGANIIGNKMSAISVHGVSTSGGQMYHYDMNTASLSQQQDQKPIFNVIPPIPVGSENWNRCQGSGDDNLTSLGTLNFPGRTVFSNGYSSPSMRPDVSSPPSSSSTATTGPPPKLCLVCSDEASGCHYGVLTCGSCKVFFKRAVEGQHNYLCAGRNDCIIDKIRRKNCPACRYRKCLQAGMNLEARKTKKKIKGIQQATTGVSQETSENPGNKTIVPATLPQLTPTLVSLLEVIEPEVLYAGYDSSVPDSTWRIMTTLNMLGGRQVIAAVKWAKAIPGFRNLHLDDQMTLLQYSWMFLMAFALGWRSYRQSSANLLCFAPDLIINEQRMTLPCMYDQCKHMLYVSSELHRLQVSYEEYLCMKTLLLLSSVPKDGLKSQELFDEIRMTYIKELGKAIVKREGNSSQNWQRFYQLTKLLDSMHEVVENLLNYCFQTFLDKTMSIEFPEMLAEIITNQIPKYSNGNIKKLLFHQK

[7] = molecular target: Glucocorticoid receptor (Homo sapiens) (UniProt P04150); assay: GR-EFC Redistribution (AID 451; calls by dose curve; further: potency means the concentration at half of the fitted maximal effect); conditions: CHO-K1 GR-EFC translocation, beta-gal luminescence, 2 h
Procedure, shortened: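 CHO-K1 cells expressing nuclear EA and GR-ED fragments of b-gal; compounds titrated up to 46 uM final, 2 h at 37 C. GR nuclear translocation read as complemented b-gal luminescence after 1 h RT detection.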

[8] = molecular target: Mitogen-activated protein kinase 10 (Mus musculus) (UniProt Q61831); assay: JNK3 AlphaScreen Assay (AID 530); conditions: JNK3 lysate, c-Jun phosphorylation; series mostly up to 57.1 µM;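 further: kinase came from lysate of stimulated human HepG2 cells; signal reports phosphorylation of biotinylated GST-cJun 1-79 at Ser73 with 10 µM ATP; on the % scale 0 is the no-effect control and ±100 the full control effect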
Procedure, shortened: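 qHTS format: compounds tested as titrations against IL-1beta/TNF-alpha-activated HepG2 lysate JNK3 with biotin-GST-cJun substrate and 10 uM ATP at room temperature. Loss of anti-phospho-cJun AlphaScreen signal indicates inhibition.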

[9] = molecular target: 3',5'-cyclic-AMP phosphodiesterase 4B (Homo sapiens) (UniProt Q07343); assay: qHTS Assay for Inhibitors of PDE-IV (AID 607; active means well fitted activation curve with a large enough effect in the main read-out, with a control signal flat, not every such curve was filed as active; further: % of control where 0% means no effect); conditions: HEK293 ACTOne CNG channel cells, membrane potential fluorescence; series mostly up to 22.9 µM
Chain of 3',5'-cyclic-AMP phosphodiesterase 4B (Homo sapiens) (Q07343 whole entry, looked up): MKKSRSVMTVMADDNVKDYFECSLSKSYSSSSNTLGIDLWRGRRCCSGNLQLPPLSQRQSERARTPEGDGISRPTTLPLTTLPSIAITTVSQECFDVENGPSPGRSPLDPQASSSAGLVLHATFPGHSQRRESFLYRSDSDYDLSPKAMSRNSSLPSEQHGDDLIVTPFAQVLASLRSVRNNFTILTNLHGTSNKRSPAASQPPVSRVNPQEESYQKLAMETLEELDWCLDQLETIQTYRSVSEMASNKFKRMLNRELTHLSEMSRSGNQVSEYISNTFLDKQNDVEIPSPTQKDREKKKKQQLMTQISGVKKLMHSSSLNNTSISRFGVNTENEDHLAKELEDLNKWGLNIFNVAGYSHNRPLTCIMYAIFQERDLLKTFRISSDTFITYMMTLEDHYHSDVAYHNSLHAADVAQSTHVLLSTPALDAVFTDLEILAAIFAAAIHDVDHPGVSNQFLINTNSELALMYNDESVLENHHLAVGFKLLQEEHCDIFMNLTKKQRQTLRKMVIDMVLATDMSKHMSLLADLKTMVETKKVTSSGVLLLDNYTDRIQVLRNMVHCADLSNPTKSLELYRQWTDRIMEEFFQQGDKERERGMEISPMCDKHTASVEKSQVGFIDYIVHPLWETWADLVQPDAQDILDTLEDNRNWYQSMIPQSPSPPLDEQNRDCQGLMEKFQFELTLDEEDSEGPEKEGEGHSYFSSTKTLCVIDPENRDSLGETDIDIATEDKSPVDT
Procedure, shortened: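 Cell-based read-out of cAMP via a modified cyclic nucleotide-gated channel and membrane potential dye (535/590 nm) in HEK293 cells expressing PDE4 endogenously. Compounds tested up to 22.9 uM final; 100 uM RO 20-1724 reference.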

[10] = qHTS Assay for Identification of Small Molecule Agonists for Hypoxia Response Element Signaling Pathway (AID 914; active means well fitted activation curve with a large enough effect in the signal ratio, with a control signal flat, not every such curve was filed as active; the % refers to the signal ratio; further: % of control where 0% means no effect); conditions: ME-180 (cervical carcinoma) HRE-bla reporter, beta-lactamase ratio, CoCl2, 17 h; hits give high values
Procedure, shortened: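 HRE-bla ME-180 cells with beta-lactamase reporter under hypoxia response element, compounds with EC50 CoCl2 for 17 hours at 37 C. CCF4 substrate, 460nm/530nm emission ratio gave %Activity; AC50 from titration series.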

[11] = molecular target: Cytochrome P450 2D6 (Homo sapiens) (UniProt P10635); assay: qHTS Assay for Inhibitors and Substrates of Cytochrome P450 2D6 (AID 891; active means well fitted curve in the direction sought with a large enough effect; an effect the other way counts as inactive or inconclusive; further: potency means the concentration at half of the fitted maximal effect; nearly all actives have a fitted effect of over 60% in size); conditions: recombinant CYP2D6, luciferin-ME EGE luminescence; series mostly up to 11.4 µM
Chain of Cytochrome P450 2D6 (Homo sapiens) (P10635 whole entry, looked up): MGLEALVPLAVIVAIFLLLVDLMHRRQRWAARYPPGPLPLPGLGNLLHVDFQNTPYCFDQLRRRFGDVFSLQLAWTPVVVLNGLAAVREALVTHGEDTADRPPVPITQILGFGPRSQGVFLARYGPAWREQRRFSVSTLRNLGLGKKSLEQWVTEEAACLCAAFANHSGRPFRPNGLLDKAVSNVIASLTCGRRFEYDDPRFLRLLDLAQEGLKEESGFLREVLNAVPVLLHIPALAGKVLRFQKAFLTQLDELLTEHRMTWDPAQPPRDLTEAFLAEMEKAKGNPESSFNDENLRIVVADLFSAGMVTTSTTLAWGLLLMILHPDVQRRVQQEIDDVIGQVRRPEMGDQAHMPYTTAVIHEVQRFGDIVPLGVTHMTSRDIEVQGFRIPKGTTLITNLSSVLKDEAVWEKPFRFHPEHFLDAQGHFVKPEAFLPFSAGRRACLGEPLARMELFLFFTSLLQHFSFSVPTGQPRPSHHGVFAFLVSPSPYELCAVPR
Procedure, shortened: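 Human CYP2D6 (5 nM) with 30 uM Luciferin-ME EGE (at Km) in 100 mM KPO4, compound preincubated 10 min, then NADPH regeneration system for 60 min at room temperature. Luciferin read by luminescence; normalized to 1.43 uM quinidine.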

[12] = molecular target: Luciferin 4-monooxygenase (Photinus pyralis) (UniProt P08659); assay: Biochemical firefly luciferase enzyme assay for NPC (AID 624030; active means well fitted curve in the direction sought with a large enough effect; an effect the other way counts as inactive or inconclusive;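 further: purified P. pyralis luciferase at 10 nM with luciferin and ATP substrate; 0% = DMSO and -100% = full luciferase inhibition by PTC124 control; nearly all actives have a fitted effect of over 70% in size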); conditions: purified P. pyralis luciferase, luminescence, 5 min; series mostly up to 58.6 µM
Chain of Luciferin 4-monooxygenase (Photinus pyralis) (P08659 whole entry, looked up): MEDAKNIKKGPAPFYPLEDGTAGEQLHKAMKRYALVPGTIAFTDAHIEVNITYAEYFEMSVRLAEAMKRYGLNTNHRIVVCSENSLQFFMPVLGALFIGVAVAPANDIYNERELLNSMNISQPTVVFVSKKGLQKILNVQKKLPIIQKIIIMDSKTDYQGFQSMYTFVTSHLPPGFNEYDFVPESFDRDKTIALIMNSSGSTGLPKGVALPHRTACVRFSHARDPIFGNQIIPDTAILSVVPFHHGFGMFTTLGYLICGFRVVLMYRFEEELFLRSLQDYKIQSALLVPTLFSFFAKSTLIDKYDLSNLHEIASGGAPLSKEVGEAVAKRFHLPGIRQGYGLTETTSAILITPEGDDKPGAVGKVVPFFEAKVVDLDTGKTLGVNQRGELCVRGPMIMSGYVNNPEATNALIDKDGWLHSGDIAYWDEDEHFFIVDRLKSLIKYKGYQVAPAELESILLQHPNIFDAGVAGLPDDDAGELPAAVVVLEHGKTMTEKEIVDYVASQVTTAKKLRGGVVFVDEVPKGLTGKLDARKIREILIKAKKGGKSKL
Procedure, shortened: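 Purified P. pyralis luciferase at 10 nM in 50 mM Tris Acetate (final), luminescence read within 5 minutes of enzyme addition to compounds. Activity normalised to PTC124 versus DMSO; concentration-response curves classed by r2, magnitude and activity.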

[13] = molecular target: Cytochrome P450 3A4 (Homo sapiens) (UniProt P08684); assay: qHTS Assay for Inhibitors and Substrates of Cytochrome P450 3A4 (AID 884; active means well fitted curve in the direction sought with a large enough effect; an effect the other way counts as inactive or inconclusive; further: potency means the concentration at half of the fitted maximal effect; nearly all actives have a fitted effect of over 50% in size); conditions: recombinant CYP3A4, Luciferin-PPXE luminescence; series mostly up to 57.1 µM
Chain of Cytochrome P450 3A4 (Homo sapiens) (P08684 whole entry, looked up): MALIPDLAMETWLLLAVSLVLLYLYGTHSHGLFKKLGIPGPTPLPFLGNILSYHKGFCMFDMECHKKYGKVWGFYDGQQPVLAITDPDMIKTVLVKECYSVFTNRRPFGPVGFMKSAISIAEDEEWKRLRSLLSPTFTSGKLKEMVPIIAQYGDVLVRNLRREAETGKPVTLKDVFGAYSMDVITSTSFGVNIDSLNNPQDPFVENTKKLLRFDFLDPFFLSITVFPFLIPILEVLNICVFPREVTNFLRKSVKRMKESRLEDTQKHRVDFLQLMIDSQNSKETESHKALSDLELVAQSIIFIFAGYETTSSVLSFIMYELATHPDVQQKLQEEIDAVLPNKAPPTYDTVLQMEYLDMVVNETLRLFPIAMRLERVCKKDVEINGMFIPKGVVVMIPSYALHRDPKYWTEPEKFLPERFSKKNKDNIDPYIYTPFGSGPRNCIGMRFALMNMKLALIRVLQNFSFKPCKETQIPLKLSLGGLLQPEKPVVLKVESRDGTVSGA
Procedure, shortened: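 20 nM human CYP3A4 with 25 uM Luciferin-PPXE (at KM) in 200 mM KPO4, preincubated 10 min with compound; NADPH regeneration started a 60 min RT reaction. Luciferin detected by luminescence, normalized to 57 uM ketoconazole as full inhibition.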

[14] = molecular target: Cytochrome P450 3A4 (Homo sapiens) (UniProt P08684); assay: qHTS Assay for Activators of Cytochrome P450 3A4 (AID 885; active means well fitted curve in the direction sought with a large enough effect; an effect the other way counts as inactive or inconclusive; further: nearly all actives have a fitted effect of over 65% in size); conditions: recombinant CYP3A4, Luciferin-PPXE luminescence, 60 min; series mostly up to 57.1 µM
Procedure, shortened: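 Signal was normalized against complete inhibition by 57 uM ketoconazole. The reaction used 20nM CYP3A4 with 25uM Luciferin-PPXE, 10-min compound preincubation and a 60-min NADPH-supported step at RT.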

[15] = molecular target: Cytochrome P450 2C19 (Homo sapiens) (UniProt P33261); assay: qHTS Assay for Inhibitors and Substrates of Cytochrome P450 2C19 (AID 899; active means well fitted curve in the direction sought with a large enough effect; an effect the other way counts as inactive or inconclusive; further: potency means the concentration at half of the fitted maximal effect; nearly all actives have a fitted effect of over 60% in size); conditions: recombinant CYP2C19, luciferin-H EGE luminescence; series mostly up to 11.4 µM
Chain of Cytochrome P450 2C19 (Homo sapiens) (P33261 whole entry, looked up): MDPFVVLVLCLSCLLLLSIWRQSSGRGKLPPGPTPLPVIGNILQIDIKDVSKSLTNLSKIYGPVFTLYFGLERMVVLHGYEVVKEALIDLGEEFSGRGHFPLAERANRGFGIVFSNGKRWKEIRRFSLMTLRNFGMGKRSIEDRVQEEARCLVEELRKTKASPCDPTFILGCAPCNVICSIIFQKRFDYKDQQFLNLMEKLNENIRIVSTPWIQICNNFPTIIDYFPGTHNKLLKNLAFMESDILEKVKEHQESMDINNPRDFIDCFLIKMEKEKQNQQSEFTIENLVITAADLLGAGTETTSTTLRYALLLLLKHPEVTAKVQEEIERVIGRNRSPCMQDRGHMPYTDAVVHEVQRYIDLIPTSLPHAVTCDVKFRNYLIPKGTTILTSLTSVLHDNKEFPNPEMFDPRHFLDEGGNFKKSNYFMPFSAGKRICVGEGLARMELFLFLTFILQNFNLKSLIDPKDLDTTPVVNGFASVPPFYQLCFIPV
Procedure, shortened: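 5 nM human CYP2C19 with 10uM Luciferin-H EGE (at KM) in 50mM KPO4, compound preincubated 10 min at 37C, then NADPH regeneration for 60 min at 37C. Luciferin read by luminescence after detection reagent; normalized to 57uM ketoconazole as full inhibition.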

O=P(O)(O)CCP(=O)(O)O
inactive: Potency [1] > 11.4 µM | activity change, negative = inhibition [2] -10.9% | Potency [3] | activity change, negative = inhibition [4] 7.15% | activity, negative = inhibition [5] 11.8% | Potency [6] > 46 µM | Potency [7] > 9.22 µM | activity change, negative = inhibition [8] -1.32% [at 11.4 µM] | outcome [9]

CC(C)c1nccn1Cc1ccc(Cl)cc1Cl
inactive: Potency [1] > 11.4 µM | activity change, negative = inhibition [2] -14.8% | Potency [3] | activity change, negative = inhibition [4] -21% | activity, negative = inhibition [5] 1.75% | Potency [6] > 46 µM | Potency [7] > 9.22 µM | activity change, negative = inhibition [8] -0.456% [at 11.4 µM] | outcome [9]

O=C(O)[C@@H](Br)[C@H](Br)C(=O)O
inactive: Potency [1] > 11.4 µM | activity change, negative = inhibition [2] -8.85% | Potency [3] | activity change, negative = inhibition [4] 12.2% | activity, negative = inhibition [5] 3.93% | Potency [6] > 46 µM | Potency [7] > 9.22 µM | activity change, negative = inhibition [8] -1.13% [at 11.4 µM] | outcome [9]

[N-]=[N+]=CC(=O)CC[C@H](N)C(=O)O
inactive: Potency [1] > 11.4 µM | activity change, negative = inhibition [2] 6.38% | Potency [3] | activity change, negative = inhibition [4] -6.88% | activity, negative = inhibition [5] 6.39% | Potency [6] > 46 µM | Potency [7] > 9.22 µM | activity change, negative = inhibition [8] 31.7% [at 11.4 µM] | outcome [9]

CC(C)(C)C(=O)CP(=O)(O)O
inactive: Potency [1] > 11.4 µM | activity change, negative = inhibition [2] 11.4% | Potency [3] | activity change, negative = inhibition [4] -0.88% | activity, negative = inhibition [5] -5.75% | Potency [6] > 46 µM | Potency [7] > 9.22 µM | activity change, negative = inhibition [8] 5.32% [at 11.4 µM] | outcome [9]

O=C1N[C@@]2(CN3CCC2CC3)C(=O)N1CN(Cc1ccccc1)c1ccccc1
active: Potency [3] 0.398 µM
inactive: Potency [1] > 11.4 µM | activity change, negative = inhibition [2] -6.81% | activity change, negative = inhibition [4] 6.45% | activity, negative = inhibition [5] -6.68% | Potency [6] > 46 µM | Potency [7] > 9.22 µM | activity change, negative = inhibition [8] 4.81% [at 11.4 µM] | outcome [9]

NC[C@@H](O)CSP(=O)(O)O
inactive: Potency [1] > 11.4 µM | activity change, negative = inhibition [2] -1.23% | Potency [3] | activity change, negative = inhibition [4] -18.7% | activity, negative = inhibition [5] 2.46% | Potency [6] > 46 µM | Potency [7] > 9.22 µM | activity change, negative = inhibition [8] -5.07% [at 11.4 µM] | outcome [9]

CC(C)CCC1(CCN)C(=O)NC(=O)NC1=O
inactive: Potency [1] > 11.4 µM | activity change, negative = inhibition [2] 5.02% | Potency [3] | activity change, negative = inhibition [4] 4.97% | activity, negative = inhibition [5] 1.34% | Potency [6] > 46 µM | Potency [7] > 9.22 µM | activity change, negative = inhibition [8] -0.876% [at 11.4 µM] | outcome [9]

N[C@@H](CP(=O)(O)O)C(=O)O
inactive: Potency [1] > 11.4 µM | activity change, negative = inhibition [2] 0.329% | Potency [3] | activity change, negative = inhibition [4] 2.91% | activity, negative = inhibition [5] 2.68% | Potency [6] > 46 µM | Potency [7] > 9.22 µM | activity change, negative = inhibition [8] 5.7% [at 11.4 µM] | outcome [9]

Oc1ccc([C@H](O)[C@@H]2CCCCN2)cc1O
inactive: Potency [1] > 11.4 µM | activity change, negative = inhibition [2] -22.3% | Potency [3] | activity change, negative = inhibition [4] 5.42% | activity, negative = inhibition [5] 8.8% | Potency [6] > 46 µM | Potency [7] > 9.22 µM | activity change, negative = inhibition [8] 1.46% [at 11.4 µM] | outcome [9]

CC(C)[C@]1(O)[C@@H](OC(=O)c2ccc[nH]2)[C@]2(O)[C@@]3(C)C[C@@]4(O)O[C@@]5([C@H](O)[C@@H](C)CC[C@]35O)[C@]2(O)[C@]41C
inactive: Potency [1] > 11.4 µM | activity change, negative = inhibition [2] 3.13% | activity change, negative = inhibition [3] -17.2% [at 2.29 µM] | activity change, negative = inhibition [4] 3.93% | activity, negative = inhibition [5] -4.77% | Potency [6] > 46 µM | Potency [7] > 9.22 µM | activity change, negative = inhibition [8] 0.163% [at 11.4 µM] | outcome [9] | activation [10] 12.8%

NCCc1c[nH]c2ccc(OC(=O)C(=O)O)cc12
active: Potency [3] 2.51 µM
inactive: Potency [1] > 11.4 µM | activity change, negative = inhibition [2] 9.07% | activity change, negative = inhibition [4] 6.17% | activity, negative = inhibition [5] 10.1% | Potency [6] > 46 µM | Potency [7] > 9.22 µM | activity change, negative = inhibition [8] 8.58% [at 11.4 µM] | outcome [9]

c1ccc2c(c1)Sc1ccccc1N2C[C@H]1CN2CCC1CC2
inactive: Potency [1] > 11.4 µM | activity change, negative = inhibition [2] 24.9% | Potency [3] | activity, negative = inhibition [5] 9.78% | Potency [6] > 46 µM | Potency [7] > 9.22 µM | activity change, negative = inhibition [8] 3.89% [at 11.4 µM] | outcome [9] | outcome [12]
active: activity change, negative = inhibition [4] -73.4% | Potency [11] 0.398 µM

Cc1ccc(OP(=O)(Oc2ccc(C)cc2)N2C=Cc3ccccc3[C@H]2C#N)cc1
active: Potency [3] 3.98 µM | Potency [13] 2.51 µM | Potency [15] 2.51 µM
inactive: Potency [1] > 11.4 µM | activity change, negative = inhibition [2] 0.753% | activity change, negative = inhibition [4] -17.9% | activity, negative = inhibition [5] -13.5% | Potency [6] > 46 µM | Potency [7] > 9.22 µM | activity change, negative = inhibition [8] 7.39% [at 11.4 µM] | outcome [9] | activity change, positive = activation [14] -91.2% [at 11.4 µM]
